Experimental data from ChEMBL document CHEMBL3988442, “University of Dundee, Small-Polar-MMV Screening Library” (2021).

Molecular target: Shiga toxin 2 (Escherichia coli O157:H7) (UniProt P09385+P09386)
Test: E. coli 0.157:H7 Shiga Toxin SOP - stx2 screening assay
Format: functional
Set-up: scale not given: direction of the effect not stated beside the values
Details: 30 µM

SMILES	Percent Effect [%]
Cc1nc(C)c(CC(=O)Nc2ncc(C)s2)c(=O)[nH]1	30.1
CN1CC(c2ccccc2)CC12CCN(C(=O)c1cncc(Cl)c1)CC2 (stereo not given)	12.5
O=C(CCC(=O)N1CCCC1c1cccs1)N1CCc2sccc2C1 (stereo not given)	-7.21
Cc1cnn(C2CCCN(C(=O)c3cn4cccnc4n3)C2)c1 (stereo not given)	8.96
Cc1nn(CC(C)C)c(N(C)C)c1CNCc1cc2ccccc2[nH]1	31.1
Cn1c(C(F)(F)F)nn(CCNC(=O)NCc2ccccc2)c1=O	-52.8
O=C(O)C1(Cc2cc(-c3cccc(F)c3)no2)CCOCC1	9.34
Cc1nc(C)n(C2CCCN(C(=O)c3cc(C(N)=O)cs3)C2)n1 (stereo not given)	-13.1
c1cc(-c2nc(CN3CCn4c(nnc4C4CC4)C3)cs2)cs1	-11.5
Cc1cccc(CS(=O)(=O)NCC(O)Cc2ccccc2)c1 (stereo not given)	0.958
CC(C)CCN1CC2(CCCN(C(=O)c3cscn3)C2)CCC1=O (stereo not given)	-13.4
CCN1CC2(CCC1=O)CCN(C(=O)c1ccc(Cl)cc1O)CC2	-16.7
CN(C)CCNC(=O)CNC(=O)N1CCc2c([nH]c3ccc(Cl)cc23)C1	-77.4
Cc1noc(C)c1C(=O)NCc1ccc(N2CCOC(C)C2)nc1 (stereo not given)	-60.1
Cc1ccc(-c2nnc(CNCCn3cc(C)cn3)o2)cc1	-42
N#CC1(C(=O)N2CCN(Cc3ccon3)CC2)CCC1	3.73
CC(O)CN1CCC(CNCc2cccc(OC(C)C)c2)CC1 (stereo not given)	-10.6
O=C1CC2(CCN(c3nncs3)C2)CN1c1ccccc1 (stereo not given)	-24.1
CC(C)(C)c1n[nH]c(C2CN(C(=O)c3cc(C4CC4)on3)CCO2)n1 (stereo not given)	-1.24
CN1CC(=O)N(c2cccc(F)c2)CC12CCNC2 (stereo not given)	-4.44
